SARS PLP yeast = SARS-CoV PLP inhibition in yeast | AID 485353 | Potency, µM (doses to about 32.9 µM), usual class: activators | actives 0.19% (n = 330,000) | S. cerevisiae expressing SARS-CoV PLpro, growth rescue; calls by dose curve; also: nearly all actives have a fitted effect of over 55% in size
Pf growth 48h = P. falciparum growth inhibition at 48 hours (one generation). P. falciparum luciferase growth in erythrocytes, 48 h. Potency, µM (titrated, usually from 28.7 µM), usual class: inhibitors. actives 5.9% (n = 310,000). AID 504832
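Growth was read as firefly luciferase luminescence after a 48 h, 37 C, 5% CO2 exposure of compounds to reporter-bearing P. falciparum cultures (0.1% parasitemia, 2% hematocrit final) in Albumax-supplemented RPMI 1640.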
Pf growth 96h = P. falciparum growth inhibition at 96 hours; P. falciparum luciferase reporter growth, 96 h; Potency, µM (titrated, usually from 28.7 µM), actives largely listed as inhibitors; actives 6.9% (n = 320,000); AID 504834
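Compounds incubated with erythrocytes infected by luciferase-expressing P. falciparum (2% hematocrit, 0.05% parasitemia final) for 96 hours, 37 C in 5% CO2. Growth inhibition scored as decreased luciferase luminescence.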
Sm TGR block = blocks Schistosoma mansoni thioredoxin glutathione reductase; purified TGR, DTNB reduction, TNB absorbance 405 nm; Potency, µM (titrated, usually from 114 µM), usual class: inhibitors; actives 3% (n = 360,000); also: nearly all actives have a fitted effect of over 60% in size
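Kinetic colorimetric format: TGR-catalysed, NADPH-driven DTNB reduction monitored via TNB absorbance. Enzyme dispensed at 20 nM; compound exposure 15 min at room temperature before reaction start.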
Numbers stand for hits. The list is not random: actives were taken first. Their share in the collection is about 12%. Unless noted, calls follow the shape of the dose curve; as a rule, active = well fitted curve in the direction sought with a large enough effect; inconclusive = small, poorly fitted or top-dose-only effect, or another doubt; inactive = no such curve, though single readings can be large; an effect the other way counts as inactive or inconclusive.

CC(C)NC(=O)c1sc2nc3c(c(-c4cccs4)c2c1N)CN(C)CC3 was read as SARS PLP yeast inactive, Pf growth 96h inactive and Sm TGR block inactive.
O=C(c1cc(-c2ccc3c(c2)OCO3)on1)N1CCCCC1 was read as SARS PLP yeast inactive, Pf growth 48h inactive, Pf growth 96h 13µM and Sm TGR block inactive.
For CC[N+]12CCC(CC1)C(C(O)(c1ccccc1)c1ccccc1)C2 (stereo unspecified) the results were SARS PLP yeast inactive, Pf growth 48h inconclusive, Pf growth 96h inconclusive and Sm TGR block inactive.
Nc1nc(NCCN2CCOCC2)nc(NCc2ccccc2)c1[N+](=O)[O-] was read as SARS PLP yeast inactive, Pf growth 48h 6.6µM, Pf growth 96h 8.3µM and Sm TGR block inactive.
For CC1=C(c2ccc(F)cc2)S(=O)(=O)N=C1N1CCC(C(=O)NCCc2ccco2)CC1 the results were Sm TGR block inactive.
For CCc1ccccc1N(C(=O)c1snc(C(N)=O)c1N)C(C(=O)NCC1CCCO1)c1ccc(N(C)C)cc1 (stereo unspecified) the results were SARS PLP yeast inactive, Pf growth 48h inconclusive, Pf growth 96h inactive and Sm TGR block inactive.
NS(=O)(=O)c1ccc(CCNC(=O)CSc2nc3ccsc3c(=O)n2CC(=O)O)cc1 was read as SARS PLP yeast inactive, Pf growth 48h inactive, Pf growth 96h 1.2µM and Sm TGR block inactive.
C[N+]12CCC(CC1)C(C(O)(c1cccc(Cl)c1)c1cccc(Cl)c1)C2 (stereo unspecified) was read as SARS PLP yeast inactive, Pf growth 48h 13µM, Pf growth 96h 2.9µM and Sm TGR block inactive.
`Cc1cccc(N2CCN(c3ccc4cc(S(=O)(=O)N5CCCCC5)ccc4n3)CC2C)c1` (stereo unspecified) gave SARS PLP yeast inactive, Pf growth 48h inconclusive, Pf growth 96h 10µM and Sm TGR block inactive.
For Cc1ccc(C(C)NC(=S)NC2CCCCC2)c(C)c1 (stereo unspecified) the results were SARS PLP yeast inactive, Pf growth 48h 10µM, Pf growth 96h 5.2µM and Sm TGR block inactive.
COc1cccc(-c2ccc3c(N)c(C(=O)c4ccc(Cl)cc4)sc3n2)c1 was read as Sm TGR block inactive.
`O=C(Cn1nnc2ccccc21)OCC(=O)c1ccc(Cl)c(Cl)c1` gave SARS PLP yeast inactive, Pf growth 48h inconclusive and Sm TGR block inactive.
Cc1[nH]c2ccccc2c1C(=O)C(=O)NCc1ccco1 was read as SARS PLP yeast inactive, Pf growth 48h inactive, Pf growth 96h 11.7µM and Sm TGR block inactive.
Screening CCOc1ccc(OCC)c(NS(=O)(=O)c2ccc(-c3coc(C)n3)cc2)c1 returned Sm TGR block inactive.
For CC1Sc2ccc(S(=O)(=O)NCCc3ccccc3)cc2NC1=O (stereo unspecified) the results were SARS PLP yeast inactive, Pf growth 48h inactive, Pf growth 96h inactive and Sm TGR block inactive.
For Cc1cccc(NC(=O)Cn2c(=O)nc(-c3ccccc3)c3ccccc32)c1C the results were Sm TGR block inactive.
Screening COc1cccc(C(c2nnnn2Cc2ccco2)N2CCN(c3cccc(C)c3C)CC2)c1OC (stereo unspecified) returned SARS PLP yeast inactive, Pf growth 48h 9.3µM, Pf growth 96h inactive and Sm TGR block inactive.
For COc1cccc(CN2CCNC(=O)C2CC(=O)NC2CCCC2)c1OC (stereo unspecified) the results were SARS PLP yeast inactive, Pf growth 48h inactive, Pf growth 96h inconclusive and Sm TGR block inconclusive.
For CN(C)S(=O)(=O)c1ccc(C(=O)NCCN2C(=O)S/C(=C\c3cccnc3)C2=O)cc1 the results were SARS PLP yeast inactive, Pf growth 48h inconclusive, Pf growth 96h inconclusive and Sm TGR block inactive.
CNC1C(O)C(OC2C(N)CC(N)C(OC3OC(CN)=CCC3N)C2O)OCC1(C)O (stereo unspecified) was read as Pf growth 48h inactive and Pf growth 96h inactive.
CN1CCN(Cc2ccc3ccccc3c2)CC1 was read as SARS PLP yeast inactive, Pf growth 48h inconclusive, Pf growth 96h 12µM and Sm TGR block inactive.
For CCN(C(=O)c1cc2c(=O)n3ccccc3nc2n1CCCOC)C1CCCCC1 the results were SARS PLP yeast inactive, Pf growth 48h 11.7µM, Pf growth 96h 14.7µM and Sm TGR block inactive.
For Cc1ccc(CNC(=O)CCn2cc(-c3ccc(C)cc3)nc2-c2ccncc2)cc1 the results were SARS PLP yeast inactive, Pf growth 48h inconclusive, Pf growth 96h 9.28µM and Sm TGR block inactive.
`CC1CCN(C(=O)c2ccc(N3CC4CC(C3)c3cccc(=O)n3C4)c([N+](=O)[O-])c2)CC1` (stereo unspecified) gave SARS PLP yeast inactive, Pf growth 48h inactive, Pf growth 96h 2.33µM and Sm TGR block inactive.
`O=C(CCNc1ccc(F)cc1)c1cccc([N+](=O)[O-])c1` gave SARS PLP yeast inactive, Pf growth 48h inactive, Pf growth 96h inactive and Sm TGR block 0.5µM.
For COC(=O)Cc1c(OC)ccn(CCc2c[nH]c3ccccc23)c1=O the results were SARS PLP yeast inactive, Pf growth 48h inactive, Pf growth 96h inactive and Sm TGR block inactive.
CCN1CC(CN(C)Cc2nc(-c3cccs3)no2)CC1=O (stereo unspecified) was read as SARS PLP yeast inactive, Pf growth 48h inactive, Pf growth 96h 11.7µM and Sm TGR block inactive.
For COc1ccc(NC(=O)N2CCc3c(sc4c3CCCC4)C2c2ccccc2OC)cc1 (stereo unspecified) the results were Sm TGR block inactive.
COc1ccc(S(=O)(=O)N2CCCCCC2)cc1C(=O)NCc1cccs1 was read as SARS PLP yeast inactive, Pf growth 48h 15µM, Pf growth 96h inconclusive and Sm TGR block inactive.
Screening Cc1cccc(OCc2nnc(-c3ccc(F)cc3)o2)c1 returned SARS PLP yeast inactive, Pf growth 48h inactive, Pf growth 96h inactive and Sm TGR block inactive.
For COc1ccc(C(=O)Nc2ccc(N3CCN(C)CC3)cc2)cc1 the results were SARS PLP yeast inactive, Pf growth 48h inactive, Pf growth 96h 0.0928µM and Sm TGR block inactive.
Screening CSc1ncc(CN2CCCC(C(=O)Nc3ccc(-c4ccco4)cc3)C2)cn1 (stereo unspecified) returned SARS PLP yeast inactive, Pf growth 48h inconclusive, Pf growth 96h inactive and Sm TGR block 18µM.
For Oc1cccc(C(Nc2ccccn2)c2ccc3cccnc3c2O)c1Cl (stereo unspecified) the results were Sm TGR block 3.2µM.
`Cc1cc(N2CCN(c3ccccn3)CC2)n2cc(-c3ccccc3)nc2n1` gave SARS PLP yeast inactive, Pf growth 48h 13.1µM, Pf growth 96h 6.57µM and Sm TGR block inactive.
`COc1cc2nc(Nc3cccc(C)c3)nc(N)c2cc1OC` gave Sm TGR block inactive.
CC(=O)Nc1cccc(NC(=S)Nc2ccc(F)c(Cl)c2)c1 was read as SARS PLP yeast inactive, Pf growth 48h inconclusive, Pf growth 96h inconclusive and Sm TGR block 28.2µM.
